High-throughput results from PubChem BioAssay.
This is a sample that favours compounds with a hit; in the whole collection about 0.87% have one here.
BLM helicase inh: inhibitors of human Bloom syndrome helicase BLM; P54132; recombinant BLM DNA unwinding, fluorescence dequenching; Potency, µM (titrated, usually from 56.1 µM), inactives show at the top dose activity change, negative = inhibition, hits mostly inhibitors; 350,000 compounds, 0.2% hits; AID 2528;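 note: plate controls were vehicle for no effect and no enzyme for full effect; nearly all actives have a fitted effect of over 35% in size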
APE1 inh: blocks human APE1 abasic DNA cleavage; recombinant APE1, TAMRA/BHQ-2 abasic DNA cleavage fluorescence; Potency, µM (doses to about 65.8 µM), inactives show at the top dose activity change, negative = inhibition, usual class: inhibitors; 350,000 compounds, 0.35% hits;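 note: plate controls were vehicle for no effect and reference inhibitor for full effect; nearly all actives have a fitted effect of over 55% in size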
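Step 1: APE1 (0.75 nM) with compound, 15 min RT. Step 2: add 50 nM fluorophore/quencher THF duplex. Step 3: three fluorescence reads 60 s apart (525/598 nm); read 3 minus read 1 = reaction progress.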
RECQ1 inh: RECQ1 (human) helicase inhibition | RECQ1 DNA unwinding, red fluorescence kinetic read | 240,000 compounds, 0.54% hits | P46063 | Potency, µM (highest dose often 57.3 µM), for inactives: top-dose activity, negative = inhibition, actives largely listed as inhibitors;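 note: plate controls were vehicle for no effect and no enzyme for full effect; nearly all actives have a fitted effect of over 30% in size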
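RECQ1T1 50 nM; forked duplex (20 bp + 30-nt ss tails) 200 nM, ATP 2 mM final; pH 8.0, 2 mM MgCl2, 2.5 ug/ml poly(dI-dC); 15 min compound preincubation; discontinuous kinetic read over 2 h at RT.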
KAT2A inh: inhibitors of human GCN5L2 histone acetyltransferase | GCN5L2 HAT assay, ThioGlo1 CoA-SH fluorescence | AID 504327 | 390,000 compounds, 0.21% hits | Potency, µM (top dose mostly 58.9 µM), for inactives: at the top dose activity change, negative = inhibition, hits mostly inhibitors | Q92830
Target sequence (Q92830 whole entry, looked up): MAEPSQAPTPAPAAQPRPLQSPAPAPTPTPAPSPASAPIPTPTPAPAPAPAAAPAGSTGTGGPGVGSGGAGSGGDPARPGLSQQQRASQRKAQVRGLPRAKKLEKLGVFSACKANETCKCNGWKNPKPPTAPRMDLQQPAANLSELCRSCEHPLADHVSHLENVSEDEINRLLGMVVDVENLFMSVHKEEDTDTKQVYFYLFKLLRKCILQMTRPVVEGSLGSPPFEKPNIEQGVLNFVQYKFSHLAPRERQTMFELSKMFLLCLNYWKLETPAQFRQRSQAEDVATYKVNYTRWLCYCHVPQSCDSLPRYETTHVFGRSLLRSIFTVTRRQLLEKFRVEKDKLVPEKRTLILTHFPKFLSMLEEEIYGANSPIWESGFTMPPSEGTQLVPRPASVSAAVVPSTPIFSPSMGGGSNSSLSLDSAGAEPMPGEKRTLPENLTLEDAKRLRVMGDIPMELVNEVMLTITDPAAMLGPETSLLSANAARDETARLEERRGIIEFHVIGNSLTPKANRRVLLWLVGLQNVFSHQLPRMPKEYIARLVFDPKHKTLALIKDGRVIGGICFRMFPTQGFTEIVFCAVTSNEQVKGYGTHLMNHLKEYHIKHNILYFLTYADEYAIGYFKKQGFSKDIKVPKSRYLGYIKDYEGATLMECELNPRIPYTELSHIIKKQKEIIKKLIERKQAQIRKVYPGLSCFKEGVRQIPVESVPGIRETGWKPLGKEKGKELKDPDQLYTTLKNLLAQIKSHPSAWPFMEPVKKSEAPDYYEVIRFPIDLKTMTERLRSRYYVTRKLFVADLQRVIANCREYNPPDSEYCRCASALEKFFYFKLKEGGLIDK
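Enzyme at 20nM final was mixed with library compounds for 15 min at room temperature. Peptide H3(1-25) at 75uM, acetyl-CoA at 70uM and ThioGlo1 at 50uM were then added. Plates were read immediately and after 20 min (Ex340nm/Em540nm).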
TDP1 block: blocks human tyrosyl-DNA phosphodiesterase 1 | 350,000 compounds, 0.28% hits | recombinant TDP1, AlphaScreen DNA substrate cleavage | Potency, µM (titrated, usually from 130 µM), for the others: at the top dose activity change, negative = inhibition, usual class: inhibitors | Q9NUW8; note: nearly all actives have a fitted effect of over 40% in size
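Tdp1 1 nM final; 15 min RT w/ cpd; substrate 15 nM, 5 min; beads 10 ug/ml, 10 min; AlphaScreen read. Neg ctrl: no enzyme.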
RGS4 inhibitor: inhibitors of human regulator of G protein signaling 4; P49798; 390,000 compounds, 0.039% hits; Potency, µM (top dose mostly 114 µM), for inactives: at the top dose activity change, negative = inhibition, most hits filed as inhibitors; Transcreener GDP fluorescence polarization, RGS4-accelerated GTP hydrolysis; note: nearly all actives have a fitted effect of over 75% in size
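MLSMR compounds (23 nl, pin-transferred) preincubated 10 min at room temperature with a 500nM (2x) first reagent, then RGS4 at 900nM (2x) plus Transcreener GDP mix added; fluorescence polarization (620/688 nm) read before and after 90 min at 30 °C.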
* = called active by the depositor; i = inactive; ? = inconclusive; / = no result shown; ! = not active in a repeat; [ ] = dose if it differs, or a comment. Calls come from the whole dose curve; as a rule, active = well fitted curve in the direction sought with a large enough effect; inconclusive = small, poorly fitted or top-dose-only effect, or another doubt; inactive = no such curve, though single readings can be large; an effect the other way counts as inactive or inconclusive. Unless noted, % is set by controls: 0 for no effect and ±100 for the full control effect; potency is the fitted concentration of half-maximal effect.

SMILES | BLM helicase inh | APE1 inh | RECQ1 inh | KAT2A inh | TDP1 block | RGS4 inhibitor
O=c1c(O)c(-c2ccc(O)cc2)oc2cc(O)ccc12 | -6% | ? | i | / | 14% | /
NS(=O)(=O)c1ccc(NC(=O)CSc2nnc(NC3CC3)s2)cc1 | / | 11µM* | / | -8% | 14µM* | 13%
O=c1cc(CO)oc(CN2CCCC2)c1O | -1% | 10% | -12% | -2% | -6% | -13%
CC(=O)Nc1ccc(S(=O)(=O)N2CCN(S(=O)(=O)c3ccc4c(c3)OCCO4)CC2)cc1 | / | / | / | / | 1% | /
COC(=O)C(CCSC)NS(=O)(=O)c1ccccc1Br (stereo not drawn) | 6% | 15% | 13% | / | 9% | -12%
Cc1ccc(/C(N)=N/OC(=O)CCCc2ccccc2)cc1 | -2% | 12% | / | -19% | 50µM* | 22%
COCCNC(=O)CCCN1C(=O)CCn2nc(-c3cccn3C)cc21 | 0% | / | / | -4% | 2% | -10%
COc1ccc(C(=O)c2cn(CC(=O)Nc3ccc4c(c3)OCCO4)c3ccc(OC)cc3c2=O)cc1 | 10µM* | / | / | -4% | / | ?
CCc1ccc(S(=O)(=O)/N=C2\C=C(Nc3cccc(C(=O)O)c3)C(=O)c3ccccc32)cc1 | 25µM* | 37% | / | -8% | / | ?
O=C(NNC(=O)C1[C@H]2CCCC[C@@H]12)Nc1cccc2ccccc12 (stereo partly drawn) | 1% | 0% | i | 25µM* | 1% | 7%
Cc1cnc(CNc2ncnc3ccc(-c4ccc(C(=O)N(C)C)cc4)cc23)cn1 | -13% | 1% | 3% | -11% | / | /
CCN(CC)C(=S)SSC(=S)N(CC)CC | -8% | 2% | -3% | ? | 12%[56.1 µM] | 1.1µM*!
CC(=O)NS(=O)(=O)c1ccc(NC(=O)c2ccc(NC(=O)c3cccs3)cc2)cc1 | / | ? | / | -3% | 45µM* | 2%
Cc1ccc(NS(=O)(=O)c2cc3c(cc2N2CCC2)NC(=O)CC3)cc1C | / | / | / | / | 1% | /
COc1cc(F)c(S(=O)(=O)N2CCN(S(=O)(=O)c3cccs3)CC2)c(F)c1 | / | / | / | / | 0% | /
O=C(OC1CCCCC1)c1ccc2c(c1)C1C=CCC1C(C(=O)O)N2 (stereo not drawn) | 16µM* | ? | 7.9µM* | 20µM* | -5% | /
CSCC[C@H](NC(=O)[C@H](Cc1ccc(OS(=O)(=O)O)cc1)NC(=O)[C@@H](N)CC(=O)O)C(=O)NCC(=O)N[C@@H](Cc1c[nH]c2ccccc12)C(=O)N[C@@H](CCSC)C(=O)N[C@@H](CC(=O)O)C(=O)N[C@@H](Cc1ccccc1)C(N)=O | 5% | -2% | -9% | 6% | 11% | /
COc1ccc(CNCc2ccccc2)cc1COc1ccc(NC(C)=O)cc1 | / | / | / | / | -4% | 5%
Cc1ccc(NC(=O)CN2C(=O)N/C(=C/c3cc(C)n(-c4ccc(C(=O)O)cc4)c3C)C2=O)cc1 | -6% | ? | 40µM* | ? | / | -46%
O=C(O)CSc1cc(NS(=O)(=O)c2ccc(Cl)cc2)c2ccccc2c1O | 25µM* | 60% | / | 55% | / | ?
CSCCOC(=O)c1[nH]c2c(c1C)C(=O)CC(c1ccco1)C2 (stereo not drawn) | -29% | 13µM* | -21% | -24% | 13µM* | -5%
CCCCN(CC)CCNC(=O)CCn1cnc2onc(-c3ccc(F)cc3)c2c1=O | -12% | / | / | 26% | 0% | 12%
Nc1nc(=S)c2ncn(C3OC(CO)C(O)C3O)c2[nH]1 (stereo not drawn) | ? | 25µM* | ? | ? | ? | -107%
COC(=O)C1=C(C)NC(C)=C(C(=O)OCCSc2ccccc2)C1C (stereo not drawn) | -14% | -10% | ? | -4% | -10% | 38µM*
Cc1[nH][nH]c(=O)c1C(c1ccc(-c2ccccc2C(=O)O)o1)c1c(C)[nH][nH]c1=O | ? | ? | i | -11% | / | ?
O=C1NC(=S)N/C1=C/c1cccn1-c1ccc([N+](=O)[O-])cc1 | -18% | ? | 28µM* | -19% | 1% | 18%
